# A selection follows. How many sequences the whole screen found active is unknown. A number with no mark means an inactive call.
# B1: il2ra_site2_2erj_normal_mot_HHH_b1_03609_af2_000000077_0001_42_55_H_._HHH_b2_01692_0001_0000500006_0000001_0 (protein)
# chain: SSSSSEVEEEVREILEEAKHIEDPEEREKVLSKAAELAFENNDFEAWSLVSEVFRELAESSSSSS
# B2: il2ra_site2_2erj_normal_mot_6bd1339e93f6fdda22195c76da45ec5d_0001_000000136_0001_37_51_H_._HHH_b2_06260_0001_0000100003_0000001_0_af2pred_0001_af2pred (protein)
# chain: SSSSSEDEERVEELLEQAEEAAKRDPEKALHLLFEAMEIALKSDNEELLKLVLEVSHRIAESSSS
# B3: il2ra_site2_2erj_normal_mot_HHH_b1_05749_af2_000000010_0001_23_39_H_._HHH_b1_07967_0001_0001100051_0000001_1 (protein)
# chain: SSSSDWLEELYRLAVELLRLSSRRDEEEFERVYREIERLVEEFNNESAREILEHIRRLFEGSSSS
# B4: il2ra_site1_2b5i_normal_mot_2cbe48e66a1f39b3fed734b245ab0a04_0001_000000015_0001_17_31_H_._HHH_b2_00019_0001_0000500012_0000001_0_af2pred_dldesign_0_af2pred (protein)
# chain: SSSSSSDAEAEVERLLEEARKVNPEEAEKLLFKALVVAWAAKDPALVARVEAEAKRLLSSSSSSS
# B5: il2ra_site2_3nfp_sap_25_mot_HHH_b2_07498_000000293_0001_1_14_H_._HHH_b1_01574_0001_0000100004_0000001_0_0001_af2pred_0001_1_af2pred_swapped (protein)
# chain: SSSSSDEELLEEAKRLLEEGNLEEAFRVLAEAASEAIELGDEELAHEIAALAIEVAEKLGSSSSS
# B6: il2ra_site1_1z92_sap_9_mot_HHH_b1_04604_af2_000000029_0001_42_56_H_._3020bb65e3c0c4c1750efda2a61ed53f_0001_1_af2_0001_0000300015_0000001_0_0001 (protein)
# chain: SEEYLEEQLRRKLELGNIEDAARALFKFIAAAAGDPEQAEEFLEELLKRAGVPPEVIEKILEEAK
# B7: il2ra_site1_2b5i_normal_mot_HHH_b2_00231_000000175_0001_20_36_H_._HHH_b2_07547_0001_0000100002_0000001_0_af2pred_0001_af2pred (protein)
# chain: SSSSDVWELYLRASRLFLRGNPEEAERLLEEAIELAERLGDPEIAKQLEEMLRHVRRSLSSSSSS
# B8: il2ra_site2_3nfp_sap_20_mot_ce0e691d864d74cc0dee145e42b7b696_0001_1_af2_000000051_0001_34_49_H_._HHH_b1_03816_af2_0001_0000500031_0000001_0_0001 (protein)
# chain: SSSSSDEEKLEEARELYEEGNPEEARKILLHLVSEAEEKGDRELLFRIMALANEVAAALISSSSS
# B9: il2ra_site2_3nfp_normal_mot_HHH_b1_05918_af2_000000127_0001_23_40_H_._HHH_b1_07797_0001_0000400047_0000001_0 (protein)
# chain: SSSSSEAEEYLRAALLLAELALREGDEENARRSLELAIQLAEHKGNPELLEELEELLEEINSSSS
# B10: il2ra_site1_3nfp_sap_8_mot_119b7766384adbe86006a62bce89dba1_0001_af2_000000092_0001_18_32_H_._HHH_b2_02632_0001_0000300007_0000001_0_0001 (protein)
# chain: SSSSDARELLFEAAEILDELAERGDHEELKRFAEEVIEELEELGNRQAARMIRWLVERALSSSSS
# B11: il2ra_site2_3nfp_sap_22_mot_HHH_b2_08245_000000023_0001_41_55_H_._HHH_b2_07283_0001_0000300027_0000001_0_0001 (protein)
# chain: SSSSDVEERIEELLKEIEELLEKGDPEEAERLLLEVALLAWETGDFEAFAAVTRLLERVQSSSSS
# B12: il2ra_site1_2b5i_sap_18_mot_89dc1dc23437faef961419e82e151d9c_0001_af2_000000202_0001_15_32_H_._9f08b0091ee0dae2b2d48aa630d4ec63_0001_1_0001_0000400022_0000001_0 … (protein)
# chain: SSSSSIEELLEAMLELAEELIENGNPEEARAILLLARRAARAHGNPEYVKELERLLRELLSSSSS
# B13: il2ra_site2_3nfp_normal_mot_HHH_b1_05158_000000192_0001_1_17_H_._HHH_b1_05195_0001_0000600013_0000001_0_af2pred_0001_af2pred (protein)
# chain: SSSSSSDSELTFLLILLEALLEEVDDPEIRELLEEALEELREKKDPEIARKVLKEASEYLSSSSS
# B14: il2ra_site2_3nfp_sap_26_mot_HHH_b1_00015_000000185_0001_19_35_H_._HHH_b2_06138_0001_0000600047_0000001_0_0001_af2pred_0001_af2pred (protein)
# chain: SSSSSSDEEEEVEKLLEEAKHIEDEFELYAVLADAARIAFELKDEELRRLVKEVRHELSSSSSSS
# B15: il2ra_site1_1z92_normal_mot_HHH_b1_08597_af2_000000202_0001_42_56_H_._6e12af4a48b4634929ba45889b8be782_0001_0001_0000600034_0000001_0 (protein)
# chain: NVEWAIENLERLARLQGNPEVERVLRRVLELLKKNEEEAEEFLEELVRELGDKLLRLLLRMLKTA
# B16: il2ra_site1_1z92_sap_14_mot_1581cc1c700002558836ca695aafbf97_0001_1_af2_000000099_0001_17_32_H_._d5167a162c519d043ddc16d89768c28c_0001_1_0001_0000100008_0000001 … (protein)
# chain: SLEEEIERALKEAGVPPEEIEAIKRDIRRTQEFGIPPRSIALAVLRALKSHDEELAERVEELLRK
# B17: il2ra_site1_1z92_normal_mot_HHH_b2_05238_af2_000000252_0001_38_55_H_._HHH_b1_01495_af2_0002_0000300012_0000001_0_af2pred_0001_af2pred_1 (protein)
# chain: SSSSSKEESLELAERAARRAIEAGNERSARRLLKFVIEAAEELGNEELLEELEELLERLESSSSS
# B18: il2ra_site2_2erj_sap_29_mot_dcd9809507f71d420582ead1f1e1bbb3_0001_000000226_0001_37_50_H_._HHH_b1_02896_af2_0001_0000500038_0000001_0_0001 (protein)
# chain: SSSSSSLHELYELANRLMHALSNGDEELLEELLEELEELAKELQSDTAREIVENIRRRLSSSSSS
# B19: il2ra_site1_1z92_sap_17_mot_c66c727fe7b11027095aa3ef302aaf37_0001_000000167_0001_38_52_H_._665b9007e6d0b9979c9b0c82f83b8fcc_0001_0001_0000200023_0000001_0_0001 (protein)
# chain: SSSSDSRERIEELAEFLARDIKMTGNPWARRLLELLLEKAEKLGDEELREIIEQLLEELRSSSSS
# B20: il2ra_site1_3nfp_sap_16_mot_HHH_b1_00461_af2_000000238_0001_1_17_H_._HHH_b2_08025_0001_0000300024_0000001_0_0001_af2pred_0001_af2pred_swapped (protein)
# chain: SSSSSRILRFLEELARKAFERNDKKQLEAILKLIRKAAKQFKDEEVEELLELVEELLKKLSSSSS
# B21: il2ra_site2_2erj_normal_mot_HHH_b1_05204_000000269_0001_1_15_H_._HHH_b1_00954_0001_0000200014_0000001_0_1_af2pred_0001_af2pred (protein)
# chain: SSSSDLEEELRRLLEELEELVKEGDEKKFMEVALRVAKLVIENNDEEAAKLLLRLLRELRSSSSS
# B22: il2ra_site2_2erj_sap_27_mot_HHH_b1_08185_000000063_0001_41_55_H_._HHH_b1_03158_0001_0000300009_0000001_0_0001_af2pred_0001_1_af2pred_swapped (protein)
# chain: SSSDAQERAREVLEEVIELLRQGNHEEAKKLLEEAREILEELGDRAAVRLIEAALRLLESLSSSS
# B23: il2ra_site2_2erj_sap_22_mot_c2bf78bdce995293a161f7082e24b401_0001_af2_000000082_0001_17_32_H_._HHH_b2_05133_0001_0000600016_0000001_0_0001 (protein)
# chain: SSSSDEELHEIFELLSLLLEAIQKGDDELFKKLVEEVRQLIEEKGSPNLREILEWLERHFHSSSS
# B24: il2ra_site2_3nfp_normal_mot_HHH_b1_04264_000000089_0001_1_18_H_._332cd829babfe32ea4315b179459513b_0001_1_0001_0000100003_0000001_0 (protein)
# chain: SQEVFEVIHKLREEGDPELAISLFALLAELLLHPENEELREKLEELLEIIKKNPEEAREVARKLP
# Target: il2ra, P01589
# Assay: yeast display titration
# Chain of il2ra, P01589 (P01589 whole entry): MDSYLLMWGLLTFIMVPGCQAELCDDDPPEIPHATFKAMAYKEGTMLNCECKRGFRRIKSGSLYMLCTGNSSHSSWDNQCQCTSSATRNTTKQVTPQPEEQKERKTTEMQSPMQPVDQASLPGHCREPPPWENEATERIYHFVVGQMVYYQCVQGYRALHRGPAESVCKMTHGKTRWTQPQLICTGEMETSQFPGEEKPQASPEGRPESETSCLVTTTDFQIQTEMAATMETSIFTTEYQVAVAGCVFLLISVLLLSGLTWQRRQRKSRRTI
row,Binder,apparent Kd
1,B1,no binding seen
2,B2,no binding seen
3,B3,no binding seen
4,B4,no binding seen
5,B5,no binding seen
6,B6,no binding seen
7,B7,no binding seen
8,B8,no binding seen
9,B9,no binding seen
10,B10,no binding seen
11,B11,no binding seen
12,B12,no binding seen
13,B13,no binding seen
14,B14,no binding seen
15,B15,> 311 nM
16,B16,no binding seen
17,B17,no binding seen
18,B18,no binding seen
19,B19,no binding seen
20,B20,no binding seen
21,B21,no binding seen
22,B22,no binding seen
23,B23,no binding seen
24,B24,no binding seen
